Screening data (PubChem)
An excerpt weighted towards active compounds, which were near 6.6% of everything screened.
HT1080NT lethal = qHTS for induction of synthetic lethality in tumor cells producing 2HG: qHTS for the HT-1080-NT fibrosarcoma cell line; Potency, µM (highest dose often 46.1 µM), for the others: at the top dose activity, negative = less viability, usual class: cytotoxic; 360,000 tested, 1.6% active; HT-1080-NT fibrosarcoma viability, CellTiter-Glo ATP luminescence, 48 h;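 note: NT is the 2HG producing partner of a matched IDH1 knockdown line; 0% = DMSO-treated cells and -100% = media-only wells without cells; nearly all actives have a fitted effect of over 55% in size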
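Viability of the 2HG-overproducing fibrosarcoma line after 48 hours of compound exposure at 37 degrees C was determined by luminescence with CellTiter-Glo, and concentration-effect curves were then fitted and categorized.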
KB-3-1 cytotox = qHTS assay for MDR1-selective chemotherapeutics: Primary screen using the parental adenocarcinoma cell KB-3-1. 400,000 tested, 1.4% active. KB-3-1 viability, CellTiter-Glo ATP luminescence, 72 h. AID 1347075, 2019. Potency, µM (doses to about 46.1 µM), actives largely listed as cytotoxic; note: % is set by controls: 0 for no effect and ±100 for the full control effect; nearly all actives have a fitted effect of over 60% in size
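Viability of parental KB-3-1 cells, measured by CellTiter-Glo luminescence, followed a 72 h incubation at 37 °C with pinned compounds in phenol-red-free DMEM containing 10% FBS.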
TGFb SMAD3 inh = qHTS for Inhibitors of TGF-b. 410,000 tested, 1.2% active. Potency, µM (highest dose often 46.1 µM), for inactives: at the top dose activity, negative = inhibition, usual class: inhibitors. AID 588855, 2011. HepG2 CAGA-GFP TGF-b/SMAD3 reporter, GFP fluorescence, 18 h; TGF-beta stimulated, 500 pg/mL final; note: % is set by controls: 0 for no effect and ±100 for the full control effect; nearly all actives have a fitted effect of over 65% in size
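GFP signal (ex488/em500-530) from TGF-beta-stimulated HEPG2 CAGA-GFP cells, 500 pg/mL final, 18 h at 37 degrees C in DMEM plus 1% FBS, normalized to unstimulated and DMSO-stimulated controls.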
HT1080 IDH1KD tx = qHTS for induction of synthetic lethality in tumor cells producing 2HG: qHTS for the HT-1080-IDH1KD cell line. HT-1080 IDH1 knockdown viability, ATP luminescence, 48 h. Potency, µM (titrated, usually from 46.1 µM), for inactives: at the highest dose activity, negative = toxicity, hits mostly cytotoxic. 360,000 tested, 2% active. AID 686971, 2013;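 note: 0% = DMSO wells and -100% = cell-free medium wells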
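Cytotoxicity counter-line: IDH1KD HT-1080, 48 h, CellTiter-Glo. Curves classed by r2, magnitude and activity.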
KB-V1 cytotox = qHTS assay for MDR1-selective chemotherapeutics: Primary screen using the drug-selected MDR subline cells KB-V1 | 400,000 tested, 3.4% active | KB-V1 MDR cells viability, CellTiter-Glo, 72 h | Potency, µM (top dose mostly 46.1 µM), usual class: cytotoxic; note: % is set by controls: 0 for no effect and ±100 for the full control effect; nearly all actives have a fitted effect of over 60% in size
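In this primary screen, KB-V1 cells overexpressing P-gp are incubated with library compounds (lowest to highest concentration) for 72 h at 37 degrees C before a luminescent ATP viability read.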
HepG2 tox = qHTS for Inhibitors of TGF-b: Cytotox Counterscreen; HepG2 CAGA-GFP viability, ATP luminescence, 18 h; Potency, µM (doses to about 46.1 µM), for inactives: at the highest dose activity change, negative = cytotoxicity, most hits filed as cytotoxic; 410,000 tested, 0.76% active; AID 588856, 2011
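HepG2 CAGA-GFP cells (1000/well, DMEM with 1% FBS) received compound, then TGF-beta at 500 pg/mL final, and were incubated 18 hours at 37 degrees C. Viability was read by CellTiter-Glo luminescence. Media-only wells were set as complete cell-killing and DMSO as no toxicity.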
The depositor's hits bear a star; [ ] = another dose, or the depositor's remark. Calls come from the whole dose curve; as a rule, active = well fitted curve in the direction sought with a large enough effect; inconclusive = small, poorly fitted or top-dose-only effect, or another doubt; inactive = no such curve, though single readings can be large; an effect the other way counts as inactive or inconclusive. Potency is the fitted concentration of half-maximal effect.

Cc1ccc(CNC(=O)C2CCCN(S(=O)(=O)c3ccc4c(c3)oc(=O)n4C)C2)cc1 (centres undefined) was read as KB-3-1 cytotox inactive, TGFb SMAD3 inh inconclusive, KB-V1 cytotox inactive and HepG2 tox -5%.
For COc1cccc(CCN2CCC(CNS(=O)(=O)c3cc(-c4cc(C)no4)ccc3C)CC2)c1 the results were HT1080NT lethal inconclusive, KB-3-1 cytotox inactive, TGFb SMAD3 inh 16µM*, HT1080 IDH1KD tx inconclusive, KB-V1 cytotox inconclusive and HepG2 tox -110%.
`COc1ccc(Br)cc1/C=C/C(=O)c1ccc(NC(C)=O)cc1` gave HT1080NT lethal inconclusive, KB-3-1 cytotox 4.1µM*, TGFb SMAD3 inh inconclusive, HT1080 IDH1KD tx inconclusive, KB-V1 cytotox inconclusive and HepG2 tox 16µM*.
`COc1ccc(N2CCN(C(c3ccccc3)c3sc4nc(-c5ccco5)nn4c3O)CC2)cc1` (centres undefined) gave TGFb SMAD3 inh -25% and HepG2 tox -14%.
O=C(Nc1cccnc1)c1ccc(Cl)c(S(=O)(=O)N2CCc3ccccc32)c1 was read as HT1080NT lethal 5%, KB-3-1 cytotox inactive, TGFb SMAD3 inh -31%, HT1080 IDH1KD tx 0%, KB-V1 cytotox inconclusive and HepG2 tox 3.5µM*.
`COc1ccccc1C/C(N)=N/OC(=O)c1ccc(C)c([N+](=O)[O-])c1` gave HT1080NT lethal -2%[9.24 µM], KB-3-1 cytotox inactive, TGFb SMAD3 inh -6%, HT1080 IDH1KD tx 10µM*, KB-V1 cytotox inactive and HepG2 tox 2%.
CCN(CC)C(=O)N1c2ccccc2C=Cc2ccccc21 was read as HT1080NT lethal -19%, KB-3-1 cytotox 3.7µM*, TGFb SMAD3 inh -3%, HT1080 IDH1KD tx inconclusive, KB-V1 cytotox inconclusive and HepG2 tox -18%.
For O=C(CSc1ncnc2sc3c(c12)CCCC3)NC1CCS(=O)(=O)C1 (centres undefined) the results were HT1080NT lethal 3%, KB-3-1 cytotox inactive, TGFb SMAD3 inh -33%, HT1080 IDH1KD tx 5%, KB-V1 cytotox 9.2µM* and HepG2 tox -26%.
`COc1cccc(NC(=O)c2cnn(-c3ccccc3)c2-n2cccc2)c1` gave TGFb SMAD3 inh inconclusive and HepG2 tox -18%.
`CC(C)(C)c1ccc(C(=O)Nc2ccc(C(=O)NCc3cccnc3)cc2)cc1` gave HT1080NT lethal 1.6µM*, KB-3-1 cytotox inactive, TGFb SMAD3 inh 6%, HT1080 IDH1KD tx 1µM*, KB-V1 cytotox inactive and HepG2 tox -1%.
Screening CN(CC(=O)Nc1ccc(S(=O)(=O)N2CCCC2)cc1)Cc1cccc(Cl)c1Cl returned HT1080NT lethal -16%, KB-3-1 cytotox inconclusive, TGFb SMAD3 inh inconclusive, HT1080 IDH1KD tx -21%, KB-V1 cytotox 18µM* and HepG2 tox -22%.
For O=C(NC1CCCCC1)c1sc(=S)n2c1[nH]c(=O)c1ccccc12 the results were HT1080NT lethal inconclusive, KB-3-1 cytotox inconclusive, TGFb SMAD3 inh inconclusive, HT1080 IDH1KD tx inconclusive, KB-V1 cytotox 21µM* and HepG2 tox -41%.
Screening CCC1CN(C(=O)N2CCC(C(=O)NCCc3ccccc3Cl)CC2)c2cc(C)ccc2O1 (centres undefined) returned TGFb SMAD3 inh 11µM* and HepG2 tox -34%.
Screening COC(=O)c1ccc(C)c(NS(=O)(=O)c2ccc3c(c2)OCCO3)c1 returned HT1080NT lethal 0.5µM*, KB-3-1 cytotox 2.3µM*, TGFb SMAD3 inh -20%, HT1080 IDH1KD tx 0.71µM*, KB-V1 cytotox 1.2µM* and HepG2 tox -7%.
CN(CC(=O)Nc1cccc(F)c1)C(=O)c1ccc(N2CCOCC2)c([N+](=O)[O-])c1 was read as HT1080NT lethal 0%, KB-3-1 cytotox inactive, TGFb SMAD3 inh -19%, HT1080 IDH1KD tx -11%, KB-V1 cytotox inactive and HepG2 tox -26%.
For CCOc1ccc2c(c1)C(C)=CC(C)(C)N2S(=O)(=O)c1ccc(F)cc1 the results were HT1080NT lethal inconclusive, KB-3-1 cytotox 7.3µM*, TGFb SMAD3 inh inconclusive, HT1080 IDH1KD tx inconclusive, KB-V1 cytotox inconclusive and HepG2 tox -30%.
`CC(=O)Nc1nc2cc3c(cc2s1)OCO3` gave HT1080NT lethal -3%, KB-3-1 cytotox inactive, TGFb SMAD3 inh 5%, HT1080 IDH1KD tx -3%, KB-V1 cytotox inactive and HepG2 tox -11%.
For CN1/C(=C\C=O)C(C)(C)c2ccccc21 the results were HT1080NT lethal 3%, KB-3-1 cytotox inactive, TGFb SMAD3 inh -4%, HT1080 IDH1KD tx -10%, KB-V1 cytotox inactive and HepG2 tox -10%.
Screening CCCN(CCC)C(=O)c1nn(C)c2c1CSc1ccc(C)cc1-2 returned KB-3-1 cytotox inactive, TGFb SMAD3 inh -1%, KB-V1 cytotox inactive and HepG2 tox -19%.
O=C(Cn1cnc2c(nnn2-c2cccc(Cl)c2)c1=O)N1CCCC1 was read as HT1080NT lethal 19%, KB-3-1 cytotox inactive, TGFb SMAD3 inh 13%, HT1080 IDH1KD tx -11%, KB-V1 cytotox 13µM* and HepG2 tox 6%.
Screening CC(C)N(Cc1ccccc1)C(=O)C1CCCN(c2ncnc3onc(-c4ccc(F)cc4)c23)C1 (centres undefined) returned KB-3-1 cytotox inactive, TGFb SMAD3 inh inconclusive, KB-V1 cytotox inconclusive and HepG2 tox 2%.
`Cn1c(C(=O)Nc2cccc(Cl)c2)cc2c(=O)n(C)c3ccccc3c21` gave KB-3-1 cytotox inactive, TGFb SMAD3 inh 9%, KB-V1 cytotox inactive and HepG2 tox -6%.
COc1ccc(-c2cn(-c3ccccc3)c3[n+]2CCS3)cc1 was read as HT1080NT lethal inconclusive, KB-3-1 cytotox 3.3µM*, TGFb SMAD3 inh inconclusive, HT1080 IDH1KD tx 13µM*, KB-V1 cytotox inactive and HepG2 tox -16%.
`Cc1cc(C)cc(NC(=O)C(Cc2ccccc2)NS(=O)(=O)c2ccc3c(c2)CCC(=O)N3)c1` (centres undefined) gave KB-3-1 cytotox inactive, TGFb SMAD3 inh -14%, KB-V1 cytotox inactive and HepG2 tox -26%.
